# Assay results published in PubChem BioAssay AID1159580 (chemical genetic matrix, 2015).
# Screen size: about 5,500 compounds; about 2,000 (36%) were called active. Inconclusive results (about 18%) are left out. The list shows a part of the results. Values without a mark were called inactive. Rule as the data show it: active = normalized growth mostly below about 0.91 (no sharp cut-off); inconclusive = no clear call, values can overlap the other calls; inactive = mostly above about 0.92.
# Assay: chemical genetic growth profiling, strain panel (AID 1159580);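 also: tested at 20 µM; growth read once vehicle control cultures reached saturation at 30 °C; 1 = growth at the plate median or of vehicle wells; lower values mean less growth of the strain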
# Conditions: S. cerevisiae deletion strains, growth OD
# [1] = locus YAR019C, strain CDC15, stronger effect = lower value
# [2] = locus YBL105C, strain PKC1, stronger effect = lower value
# [3] = locus YBR135W, strain CKS1, stronger effect = lower value
# [4] = locus YBR136W, strain MEC1, stronger effect = lower value
# [5] = locus YBR160W, strain CDC28, stronger effect = lower value
# [6] = locus YDL017W, strain CDC7, stronger effect = lower value
# [7] = locus YDL028C, strain MPS1, stronger effect = lower value
# [8] = locus YDL101C, strain DUN1, stronger effect = lower value
# [9] = locus YDL108W, strain KIN28, stronger effect = lower value
# [10] = locus YDL132W, strain cdc53, stronger effect = lower value
# [11] = locus YDL214C, strain PRR2, stronger effect = lower value
# [12] = locus YDR052C, strain DBF4, stronger effect = lower value
# [13] = locus YDR054C, strain cdc34, stronger effect = lower value
# [14] = locus YDR226W, strain ADK1, stronger effect = lower value
# [15] = locus YDR477W, strain SNF1, stronger effect = lower value
# [16] = locus YER123W, strain YCK3, stronger effect = lower value
# [17] = locus YER133W, strain GLC7, stronger effect = lower value
# [18] = locus YFL009W, strain cdc4, stronger effect = lower value
# [19] = locus YFL029C, strain CAK1, stronger effect = lower value
# [20] = locus YFR003C, strain YPI1, stronger effect = lower value
# [21] = locus YFR019W, strain FAB1, stronger effect = lower value
# [22] = locus YFR028C, strain CDC14, stronger effect = lower value
# [23] = locus YGR040W, strain KSS1, stronger effect = lower value
# [24] = locus YGR052W, strain FMP48, stronger effect = lower value
# [25] = locus YGR092W, strain DBF2, stronger effect = lower value
# [26] = locus YHR030C, strain SLT2, stronger effect = lower value
# [27] = locus YHR079C, strain IRE1, stronger effect = lower value
# [28] = locus YHR082C, strain KSP1, stronger effect = lower value
# [29] = locus YHR205W, strain SCH9, stronger effect = lower value
# [30] = locus YIL147C, strain SLN1, stronger effect = lower value
# [31] = locus YJL095W, strain BCK1, stronger effect = lower value
# [32] = locus YJL128C, strain PBS2, stronger effect = lower value
# [33] = locus YJL157C, strain FAR1, stronger effect = lower value
# [34] = locus YJR016C, strain ILV3, stronger effect = lower value
# [35] = locus YJR066W, strain TOR1 (second series), stronger effect = lower value
# [36] = locus YJR066W, strain TOR1, stronger effect = lower value
# [37] = locus YKL048C, strain ELM1, stronger effect = lower value
# [38] = locus YKL067W, strain YNK1, stronger effect = lower value
# [39] = locus YKL101W, strain HSL1, stronger effect = lower value
# [40] = locus YKL193C, strain SDS22, stronger effect = lower value
# [41] = locus YKL203C, strain TOR2, stronger effect = lower value
# [42] = locus YLR113W, strain HOG1, stronger effect = lower value
# [43] = locus YLR133W, strain CKI1, stronger effect = lower value
# [44] = locus YLR403W, strain SFP1, stronger effect = lower value
# [45] = locus YML070W, strain DAK1, stronger effect = lower value
# [46] = locus YMR001C, strain CDC5, stronger effect = lower value
# [47] = locus YMR205C, strain PFK2 (second series), stronger effect = lower value
# [48] = locus YMR277W, strain FCP1, stronger effect = lower value
# [49] = locus YNL006W, strain LST8, stronger effect = lower value
# [50] = locus YNL020C, strain ARK1, stronger effect = lower value
# [51] = locus YNL161W, strain CBK1, stronger effect = lower value
# [52] = locus YNL183C, strain NPR1, stronger effect = lower value
# [53] = locus YNL207W, strain RIO2, stronger effect = lower value
# [54] = locus YNL222W, strain SSU72, stronger effect = lower value
# [55] = locus YNL307C, strain MCK1 (second series), stronger effect = lower value
# [56] = locus YOL078W, strain AVO1, stronger effect = lower value
# [57] = locus YOL136C, strain PFK27, stronger effect = lower value
# [58] = locus YOR061W, strain CKA2, stronger effect = lower value
# [59] = locus YOR119C, strain RIO1, stronger effect = lower value
# [60] = locus YOR231W, strain MKK1, stronger effect = lower value
# [61] = locus YOR329C, strain SCD5, stronger effect = lower value
# [62] = locus YPL031C, strain PHO85, stronger effect = lower value
# [63] = locus YPL153C, strain RAD53, stronger effect = lower value
# [64] = locus YPL204W, strain HRR25, stronger effect = lower value
# [65] = locus YPL209C, strain IPL1, stronger effect = lower value
# [66] = locus YPL256C, strain CLN2, stronger effect = lower value
# [67] = locus YPR025C, strain CCL1, stronger effect = lower value
# [68] = locus YPR106W, strain ISR1, stronger effect = lower value
# [69] = locus YPR111W, strain DBF20, stronger effect = lower value
# [70] = strain NNK1, stronger effect = lower value
# [71] = strain TSCII, stronger effect = lower value
smiles,measurement,setting,value
Oc1c(Cl)cc(Cl)cc1/C=N\NC(=S)Nc1cc(C(F)(F)F)cc(C(F)(F)F)c1,normalized growth,[1],0.815 (active)
same,normalized growth,[2],0.899 (active)
same,normalized growth,[3],0.884 (active)
same,normalized growth,[4],0.888 (active)
same,normalized growth,[5],0.893 (active)
same,normalized growth,[6],0.889 (active)
same,normalized growth,[7],0.878 (active)
same,normalized growth,[8],0.922
same,normalized growth,[9],0.88 (active)
same,normalized growth,[10],0.811 (active)
same,normalized growth,[11],0.179 (active)
same,normalized growth,[12],0.894 (active)
same,normalized growth,[13],0.491 (active)
same,normalized growth,[14],0.886 (active)
same,normalized growth,[15],0.285 (active)
same,normalized growth,[16],0.158 (active)
same,normalized growth,[17],0.338 (active)
same,normalized growth,[18],0.611 (active)
same,normalized growth,[19],0.784 (active)
same,normalized growth,[20],0.853 (active)
same,normalized growth,[21],0.111 (active)
same,normalized growth,[22],0.857 (active)
same,normalized growth,[23],0.35 (active)
same,normalized growth,[24],0.132 (active)
same,normalized growth,[25],0.0943 (active)
same,normalized growth,[26],0.126 (active)
same,normalized growth,[27],0.103 (active)
same,normalized growth,[28],0.151 (active)
same,normalized growth,[29],0.121 (active)
same,normalized growth,[30],0.887 (active)
same,normalized growth,[31],0.136 (active)
same,normalized growth,[32],0.905
same,normalized growth,[33],0.128 (active)
same,normalized growth,[34],0.722 (active)
same,normalized growth,[35],0.118 (active)
same,normalized growth,[36],0.119 (active)
same,normalized growth,[37],0.166 (active)
same,normalized growth,[38],0.137 (active)
same,normalized growth,[39],0.12 (active)
same,normalized growth,[40],0.858 (active)
same,normalized growth,[41],0.132 (active)
same,normalized growth,[42],0.171 (active)
same,normalized growth,[43],0.12 (active)
same,normalized growth,[44],0.159 (active)
same,normalized growth,[45],0.116 (active)
same,normalized growth,[46],0.805 (active)
same,normalized growth,[47],0.157 (active)
same,normalized growth,[48],0.811 (active)
same,normalized growth,[49],0.673 (active)
same,normalized growth,[50],0.117 (active)
same,normalized growth,[51],0.789 (active)
same,normalized growth,[52],0.245 (active)
same,normalized growth,[53],0.858 (active)
same,normalized growth,[54],0.885 (active)
same,normalized growth,[55],0.114 (active)
same,normalized growth,[56],0.856 (active)
same,normalized growth,[57],0.139 (active)
same,normalized growth,[58],0.114 (active)
same,normalized growth,[59],0.217 (active)
same,normalized growth,[60],0.128 (active)
same,normalized growth,[61],0.56 (active)
same,normalized growth,[62],0.163 (active)
same,normalized growth,[63],0.171 (active)
same,normalized growth,[64],0.121 (active)
same,normalized growth,[65],0.891 (active)
same,normalized growth,[66],0.158 (active)
same,normalized growth,[67],0.893 (active)
same,normalized growth,[68],0.922
same,normalized growth,[69],0.905
same,normalized growth,[70],0.272 (active)
same,normalized growth,[71],0.621 (active)
CCNC(=S)N/N=C\c1cc(Cl)cc(Cl)c1O,normalized growth,[1],0.926
same,normalized growth,[2],0.938
same,normalized growth,[3],0.92
same,normalized growth,[4],0.931
same,normalized growth,[5],0.922
same,normalized growth,[6],0.925
same,normalized growth,[7],0.927
same,normalized growth,[8],0.923
same,normalized growth,[9],0.928
same,normalized growth,[10],0.948
same,normalized growth,[11],0.83
same,normalized growth,[12],0.929
same,normalized growth,[13],0.938
same,normalized growth,[14],0.941
same,normalized growth,[15],0.733
same,normalized growth,[16],0.577 (active)
same,normalized growth,[17],0.752
same,normalized growth,[18],0.911
same,normalized growth,[19],0.919
same,normalized growth,[20],0.937
same,normalized growth,[21],0.873
same,normalized growth,[22],0.947
same,normalized growth,[23],0.775
same,normalized growth,[24],0.709
same,normalized growth,[25],0.313 (active)
same,normalized growth,[26],0.446 (active)
same,normalized growth,[27],0.341 (active)
same,normalized growth,[28],0.699
same,normalized growth,[29],0.778
same,normalized growth,[30],0.923
same,normalized growth,[31],0.568
same,normalized growth,[32],0.925
same,normalized growth,[33],0.774
same,normalized growth,[34],0.93
same,normalized growth,[35],0.654
same,normalized growth,[36],0.509
same,normalized growth,[37],0.825
same,normalized growth,[38],0.875
same,normalized growth,[39],0.76
same,normalized growth,[40],0.908
same,normalized growth,[41],0.686 (active)
same,normalized growth,[42],0.706 (active)
same,normalized growth,[43],0.804
same,normalized growth,[44],0.746
same,normalized growth,[45],0.809
same,normalized growth,[46],0.923
same,normalized growth,[47],0.805
same,normalized growth,[48],0.916
same,normalized growth,[49],0.919
same,normalized growth,[50],0.749
same,normalized growth,[51],0.926
same,normalized growth,[52],0.589
same,normalized growth,[53],0.91
same,normalized growth,[54],0.93
same,normalized growth,[55],0.647
same,normalized growth,[56],0.916
same,normalized growth,[57],0.778
same,normalized growth,[58],0.801
same,normalized growth,[59],0.78
same,normalized growth,[60],0.471 (active)
same,normalized growth,[61],0.926
same,normalized growth,[62],0.635 (active)
same,normalized growth,[63],0.621 (active)
same,normalized growth,[64],0.642 (active)
same,normalized growth,[65],0.919
same,normalized growth,[66],0.495 (active)
same,normalized growth,[67],0.923
same,normalized growth,[68],0.947
same,normalized growth,[69],0.938
same,normalized growth,[70],0.94
same,normalized growth,[71],0.912
